Assay outcomes from PubChem BioAssay.
Rows were chosen to be rich in hits. Some 4.1% of all compounds tested hit in one or more screens of this group.
hcDAF-12 act = activates DAF-12 receptor from parasite H. contortus. HEK293 hcDAF-12 lit1-tk-luc reporter, luminescence; 0% DMSO, 100% Δ7-dafachronic acid. activation, % at 6.8 µM. actives 1.4% (n = 370,000);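 active = activation above the mean of all tested compounds plus 3 SD, cut at about 5.5% in these data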
hgDAF12 agonist = hgDAF-12 agonism, primary luciferase screen | HEK293 GAL4-hgDAF12 UAS-luciferase reporter, agonist luminescence; normalized to butyrate control | activation, % at 6.8 µM | actives 1.8% (n = 370,000) | AID 687014;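 active = activation above a cutoff set at the mean of all screened compounds plus 3 SD, cut at about 10% in these data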
DAX1 inh-1 = DAX1 (NR0B1) inhibition, primary screen. HEK293T StAR-luciferase reporter, SF-1/DAX-1 repression relief. inhibition, % at 6.8 µM. actives 1.1% (n = 370,000);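 active = inhibition above the mean over all tested compounds plus 3 SD, cut at about 3.6% in these data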;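 also: higher inhibition means more luminescence from relief of DAX-1 repression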
PolyA inhibitor = inhibitors of polyadenylation in S. cerevisiae; S. cerevisiae SKY197-pL101 polyadenylation reporter, beta-gal luminescence; efflux-impaired pdr1/pdr3 knockout yeast; score 100 = 6 SD above DMSO; activity score, % at 12 µM; actives 0.02% (n = 300,000); AID 1875;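 active = lowest replicate activity score at least 50, where 100 means six control SD above control mean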;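 also: yeast exposed to compound for 9 h at 30 °C; higher score means more reporter readthrough which indicates perturbed polyadenylation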
DAX1 inh-2 = inhibits human nuclear receptor DAX1; P51843; HEK293 Gal4-DAX1 luciferase reporter, luminescence; inhibition, % at 6.75 µM; actives 0.99% (n = 340,000); AID 504766;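 active = inhibition above the mean over all tested compounds plus 3 SD, cut at about 4.2% in these data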;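 also: inhibition shows as a rise in luminescence from relieved DAX1 repression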
Target sequence (P51843 207-470 limits assumed): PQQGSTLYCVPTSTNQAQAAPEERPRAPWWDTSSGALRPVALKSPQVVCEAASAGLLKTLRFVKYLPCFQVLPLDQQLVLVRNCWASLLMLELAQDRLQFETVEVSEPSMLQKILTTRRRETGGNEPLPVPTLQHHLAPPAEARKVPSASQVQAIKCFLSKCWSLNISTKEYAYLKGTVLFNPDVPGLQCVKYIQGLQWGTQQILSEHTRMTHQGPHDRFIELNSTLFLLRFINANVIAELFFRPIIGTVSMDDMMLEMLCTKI
ssDAF-12 act = activates DAF-12 receptor from parasite S. stercoralis; HEK293 ssDAF-12/GRIP1 lit1-tk-luc reporter, luminescence; % of 3 µM dafachronic acid response; actives 1% (n = 370,000); activation, % at 6.8 µM; AID 652126;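 active = activation above the mean over all tested compounds plus 3 SD, cut at about 0.9% in these data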
Of the large screens only hits and unclear results are named; the others gave an inactive call.

COCCNC(=O)CN(C(=O)CCC(=O)Nc1ccccn1)c1ccc(OC)cc1	DAX1 inh-2 5.0
O=C(NC1CCCCN(Cc2cccc(Cl)c2)C1=O)c1ccccc1 (stereo not given)	none (no result: PolyA inhibitor, DAX1 inh-2)
COc1ccc(CNC(=O)C2CC(C)=C(C)CC2C(=O)O)cc1 (stereo not given)	none
O=C(NC1CCCC1)C1c2ccccc2OCC(=O)N1Cc1ccccn1 (stereo not given)	none (no result: PolyA inhibitor, DAX1 inh-2)
OCC1CCCN(C(=S)Nc2ccc(Nc3ccccc3)cc2)C1 (stereo not given)	hgDAF12 agonist 16.1, DAX1 inh-2 5.7
CC(C)c1ccc(NC(=O)Cc2cn(C)c3ccccc23)cc1	none
CCC(=NCCc1ccc(OC)c(OC)c1)c1ccccc1O	DAX1 inh-2 6.1
O=C(Nc1ccccc1NC(=O)c1csnn1)c1csnn1	none
COc1ccc(CNS(=O)(=O)c2cc(Cl)ccc2N2CC[C@@H](O)C2)cc1	none (no result: PolyA inhibitor, DAX1 inh-2)
CCCOP(=O)(c1ccc(N(C)C)cc1)C(Nc1ccccc1)c1ccc(C)cc1 (stereo not given)	PolyA inhibitor 59
O=C1CCCc2c1sc1nc3n(c(=O)c21)CCCCC3	hgDAF12 agonist 10
CN1[C@@H](Cc2ccccc2)COc2cccc(N3CCSCC3)c2S1(=O)=O	none (no result: PolyA inhibitor, DAX1 inh-2)
Cc1cc(=O)[nH]c(SCC(=O)Nc2cccc(S(=O)(=O)N3CCOCC3)c2)n1	DAX1 inh-1 3.7 (no result: PolyA inhibitor)
Cc1cccc(OCC(=O)Nc2nonc2NC(=O)COc2cccc(C)c2)c1	none
O=C(Nc1ccc(Cl)c(Cl)c1)c1ccncc1	none
CCOc1ccc(NC(=O)Cc2cccc3ccccc23)c([N+](=O)[O-])c1	ssDAF-12 act 6.7
CC(C)CC(Nc1ncnc2scc(-c3ccccc3)c12)C(=O)O (stereo not given)	PolyA inhibitor 60
CCOc1ccccc1/C=N/Nc1ccc(Cl)nn1	ssDAF-12 act 1.0
Cc1nnc(NCc2ccco2)s1	none
CC(C)C(OC(=O)c1ccccc1)c1nccc2ccccc12 (stereo not given)	DAX1 inh-2 4.2
C/C(=N\NC(=O)c1ccc(Cl)cc1)c1ccc(N2CCOCC2)cc1	none
Cc1ccc(/C=C/C(=O)Nc2nc3ccccc3[nH]2)cc1	hcDAF-12 act 5.8
Cc1ccc(-c2onc3ccc(C=O)cc23)cc1	hgDAF12 agonist 13
O=C(c1ccc([N+](=O)[O-])cc1)N1CCN(c2cccc3[nH]ccc23)CC1	none
COc1ccc(CCC(=O)Nc2ccc(S(=O)(=O)Nc3nccc(C)n3)cc2)cc1	none
O=c1c(-c2cccs2)nc2ccccc2n1C(c1ccccn1)c1nc2ccccc2[nH]1 (stereo not given)	hgDAF12 agonist 12 (no result: PolyA inhibitor, DAX1 inh-2)
COc1ccc(S[C@]2(C(=O)N3CCCC3)CC(=O)N(C(=O)c3ccccc3)[C@@H]2c2ccc(OC)cc2)cc1	none (no result: PolyA inhibitor, DAX1 inh-2)
CC(CCN1CCC(C(O)(c2ccccc2)c2ccccc2)CC1)Oc1cccc(C(F)(F)F)c1 (stereo not given)	hcDAF-12 act 6.4 (no result: PolyA inhibitor, DAX1 inh-2)
Cc1ccc2nc(/C(C#N)=C/c3ccccc3C(=O)O)[nH]c2c1	DAX1 inh-2 8.4, ssDAF-12 act 1.0
CN(C(=O)CN1C(=O)S/C(=C\c2ccc(Cl)cc2)C1=O)C1CCS(=O)(=O)C1 (stereo not given)	none
Cc1ccc(O)c(-c2cc(-c3ccccc3C)[nH]n2)c1	none
Cc1cc2cc(CN3C(=O)c4ccccc4C3=O)ccc2n1C	hcDAF-12 act 6.1
Cc1ccc(N/N=C(\C#N)C(=N)N2CCOCC2)cc1	hgDAF12 agonist 13, DAX1 inh-2 5.2
O=[N+]([O-])c1cc(S(=O)(=O)Nc2ccccc2)ccc1Nc1ccccc1	ssDAF-12 act 1.6 (no result: PolyA inhibitor)
C#CCn1c(C)cc(C)c(S(=O)(=O)c2ccccc2)c1=O	hgDAF12 agonist 11
NC(=O)C1CCCN(Cc2ccc3ccccc3c2)C1 (stereo not given)	DAX1 inh-2 5.1
O=C(CCC(=O)c1cccs1)c1cccs1	hgDAF12 agonist 12.4
O=C(O)c1ccc(-c2noc(-c3cccc(F)c3)n2)cc1	none
O=C(Nc1nc2ncccn2c1-c1ccc(F)c(F)c1)c1ccc(F)cc1	none (no result: PolyA inhibitor, DAX1 inh-2)
CC(C)CN1C(=O)[C@]2(CC(=O)N(C)C2c2ccccc2)c2cc(-n3cc(C4=CCCCC4)nn3)ccc21 (stereo not given in full)	none (no result: PolyA inhibitor, DAX1 inh-2)
CCC(CO)Nc1ccn2nc(-c3cccs3)cc2n1 (stereo not given)	hgDAF12 agonist 11, DAX1 inh-1 3.9 (no result: PolyA inhibitor, DAX1 inh-2)
CC(=O)c1cccc(NC(=O)NC2CCCCCCC2)c1	none
CCn1ccnc1CN(C)Cc1cn(-c2ccccc2)nc1-c1ccc(OC)cc1F	none
CCCNC(=O)C[C@H]1CC[C@H]2[C@@H](COc3ccc(NC(=O)Nc4ccccc4)cc3C(=O)N2C)O1	none (no result: PolyA inhibitor, DAX1 inh-2)
O=C(Cc1c[nH]c2ccccc12)Nc1nccs1	none
O=C(c1ccc(Cl)cc1Cl)N1CCc2ccccc21	none
Cc1nc(-c2ccc3c(c2)OCO3)cs1	none
NC(=O)c1ncn([C@@H]2O[C@H](C(=O)N[C@H](Cc3ccccc3)C(=O)O)[C@@H](O)[C@H]2O)n1	none (no result: PolyA inhibitor, DAX1 inh-2)
Clc1cnc(N/N=C/c2cccs2)c(Cl)c1	ssDAF-12 act 1.0
COc1cc(C(=O)Cc2nc3ccccc3n2C)cc(OC)c1OC	none
CC1CC(C(O)c2ccccn2)C(=O)C(C(O)c2ccccn2)C1 (stereo not given)	ssDAF-12 act 2.0 (no result: PolyA inhibitor)
COc1ccc(OC)c(N)c1	DAX1 inh-2 5.1
O=C(O)c1c(-c2ccccc2)oc2ccc(O)cc12	none
CCOc1ccc2ccccc2c1CNc1nnnn1CC	DAX1 inh-2 4.9
O=c1oc(-c2ccccc2)nc2sc3c(c12)CCCC3	none
COc1ccc(/C=c2\sc3nc(-c4ccccc4OC)nn3c2=O)c(OC)c1	ssDAF-12 act 0.9
Cc1cc(C)c2[nH]c(O)c(N=NC3=NC(=O)CS3)c2c1	DAX1 inh-2 4.3
OCCC(N1CCOCC1)C(O)(c1ccccc1)c1ccccc1 (stereo not given)	none (no result: PolyA inhibitor, DAX1 inh-2)
CCN(CC)C(=O)C(=O)Nc1ccc(OCc2ccccc2)cc1	hgDAF12 agonist 12
Oc1ccc(Cl)cc1-c1cc(-c2ccccc2Cl)[nH]n1	hcDAF-12 act 6.1, DAX1 inh-2 5.6
Cc1onc(-c2c(Cl)cccc2Cl)c1NC(=O)NN(C)C	none
Cc1cc2nc(-c3ccccc3)c(Cc3cccc(F)c3)n2c(C)c1Br	none (no result: PolyA inhibitor, DAX1 inh-2)
Cc1cccc(/C=N/NC(=O)CC(=O)NCCc2ccccc2)c1	none
